Data: PubChem BioAssay (Tox21)
Where “and” joins values, the source holds several entries; their conditions need not be identical. Equal entries are not always repeated. Calls of active or inactive are those of the source. Where a call stands in place of a potency, no number is given. Unless noted, calls come from the whole dose curve; as a rule, active = well fitted curve in the direction sought with a large enough effect in the repeat runs; inconclusive = weak or mixed curves; inactive = no such curve, though single readings can be large; an effect the other way counts as inactive or inconclusive.

What was measured:
[1] = qHTS assay for small molecule agonists of the p53 signaling pathway (AID 651631; calls by dose curve; note: nearly all actives have a fitted effect of over 15% in size; note: potency is the fitted concentration of half-maximal effect)
Procedure, shortened: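 HCT-116 cells carrying a beta-lactamase reporter under p53 response elements were dosed with compound for 16 h at 37 °C. LiveBLAzer B/G FRET substrate was then added for 2 h at room temperature, and fluorescence intensity was read to detect pathway agonism.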

[2] = qHTS assay for small molecule agonists of the p53 signaling pathway - cell viability (AID 651633; calls by dose curve; note: nearly all actives have a fitted effect of over 30% in size; note: potency is the fitted concentration of half-maximal effect)
Procedure, shortened: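 p53RE-bla cells were treated with compound for 16 hours at 37 C. Cytotoxicity was then measured as CellTiter-Glo luminescence after 30 min at room temperature.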

[3] = qHTS assay to test for compound auto fluorescence at 590 nm (red) in HepG2 cells (AID 720674)
Procedure, shortened: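 Seeding: 2,000 HepG2 cells/well, MEM/10% FBS, overnight 37 C. Dosing: compound vs DMSO. Incubation: 1 hr, 37 C, 5% CO2. Read: fluorescence 540 ex/590 em, Rose Bengal sodium as red reference.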

[4] = qHTS assay to test for compound auto fluorescence at 460 nm (blue) in HEK293 cells (AID 720678)
Procedure, shortened: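 Blue-channel (Ex/Em 405/460 nm) intensity measured in HEK293 cultures after overnight compound exposure at 37C; signal expressed relative to triamterene. Cells plated 2,000 per well in 10% dialyzed FBS medium and allowed 4-5 hr to attach.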

[5] = qHTS assay to test for compound auto fluorescence at 460 nm (blue) in HEK293 cell free culture (AID 720681)
Procedure, shortened: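 Compounds were added to cell-free DMEM with 10% FBS and fluorescence read directly. The blue channel used 405 nm excitation and 460 nm emission, with triamterene as the reference fluorophore.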

[6] = qHTS assay to test for compound auto fluorescence at 590 nm (red) in HEK293 cell free culture (AID 720683)
Procedure, shortened: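 Cell-free wells of DMEM with 10% FBS received compound, and intrinsic fluorescence was read at excitation/emission 540/590 nm. Values expressed as equivalence to Rose Bengal sodium.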

[7] = qHTS assay to test for compound auto fluorescence at 460 nm (blue) in HepG2 cells (AID 720687)
Procedure, shortened: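 HepG2 cells in MEM with 10% FBS, attached overnight at 37 C, were exposed to compound or DMSO for 1 hr at 37 C, 5% CO2. Blue fluorescence was read at 405/460 nm, with triamterene as reference fluorophore.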

[8] = qHTS assay for identifying genotoxic compounds that show differential cytotoxicity against isogenic chicken DT40 cell lines with known DNA damage response pathways - wild type cell line (AID 743012); note: nearly all actives have a fitted effect of over 60% in size; note: potency is the fitted concentration of half-maximal effect
Procedure, shortened: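 Viability by ATP luminescence (CellTiter-Glo, 30 min RT) after 40 h compound treatment at 37 C/5% CO2, using 300 parental DNA repair-proficient DT40 cells per well.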

[9] = qHTS assay for identifying genotoxic compounds that show differential cytotoxicity against isogenic chicken DT40 cell lines with known DNA damage response pathways - Rad54/Ku70 mutant cell line (AID 743015); note: nearly all actives have a fitted effect of over 60% in size; note: potency is the fitted concentration of half-maximal effect
[10] = molecular target: Nuclear receptor subfamily 1 group I member 2 (Homo sapiens) (UniProt O75469); experiment: CYP3A4 induction through human pregnane X receptor (PXR) by small molecules, qHTS assay (AID 1346984); note: nearly all actives have a fitted effect of over 40% in size
Procedure, shortened: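 Read-out is luminescence after One-Glo addition, following a 3 hr, 37C incubation with Luciferin-IPA CYP3A4 substrate (3uM final). Before that, compounds were on DPX-2 cells (HepG2 co-transfected with PXR element plus CYP3A4-promoter luciferase) for 24 hr at 37C.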

[11] = qHTS assay to test for compound auto fluorescence at 535 nm (green) in HEK293 cell free culture (AID 720682)
Procedure, shortened: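 Green-label autofluorescence (485 nm excitation, 535 nm emission) measured on compound added to cell-free culture medium (DMEM, 10% FBS). Output is expressed relative to fluorescein.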

[12] = molecular target: Glucocorticoid receptor (Homo sapiens) (UniProt P04150); experiment: qHTS assay to identify small molecule antagonists of the glucocorticoid receptor (GR) signaling pathway (AID 720692; active = well fitted inhibition curve with a large enough effect in the signal ratio in the repeat runs, not every such curve was filed as active; inconclusive = weak or mixed curves, or effect the other way; inactive = no such curve, though single readings can be large or run the other way; the % refers to the signal ratio)
Procedure, shortened: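 Inhibition of dexamethasone-driven (5 nM final) beta-lactamase expression was measured in GRE-reporter HeLa cells over 18 h at 37C. Fluorescence was read after 2 h with the B/G FRET substrate at room temperature.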

[13] = qHTS assay for identifying genotoxic compounds that show differential cytotoxicity against isogenic chicken DT40 cell lines with known DNA damage response pathways - Rev3 mutant cell line (AID 743014); note: nearly all actives have a fitted effect of over 55% in size; note: potency is the fitted concentration of half-maximal effect
[14] = qHTS assay to identify small molecule antagonists of the androgen receptor (AR) signaling pathway - cell viability counter screen (AID 743033; note: nearly all actives have a fitted effect of over 45% in size; note: potency is the fitted concentration of half-maximal effect)
[15] = molecular target: Estrogen receptor (Homo sapiens) (UniProt P03372); experiment: qHTS assay to identify small molecule agonists of the estrogen receptor alpha (ER-alpha) signaling pathway (AID 743075; calls by dose curve;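 note: HEK293 GripTite cells with ER-alpha and UAS-driven beta-lactamase reporter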; note: potency is the fitted concentration of half-maximal effect)
[16] = molecular target: Estrogen receptor (Homo sapiens) (UniProt P03372); experiment: qHTS assay to identify small molecule agonists of the estrogen receptor alpha (ER-alpha) signaling pathway using the BG1 cell line (AID 743079); note: nearly all actives have a fitted effect of over 20% in size
[17] = qHTS assay to identify small molecule antagonists of the estrogen receptor alpha (ER-alpha) signaling pathway using the BG1 cell line (AID 743080; calls by dose curve;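 note: BG1 cells stimulated with 17beta-estradiol alongside compound; series mostly up to about 70 µM; nearly all actives have a fitted effect of over 25% in size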)
Procedure, shortened: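 Luciferase inhibition measured with ONE-Glo after 30 min at RT in BG1Luc4E2 cells given test compounds and 17beta-estradiol for 21.5 h at 37 C; CellTiter-Fluor viability read in the same wells beforehand.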

[18] = molecular target: Peroxisome proliferator-activated receptor gamma (Homo sapiens) (UniProt P37231); experiment: qHTS assay to identify small molecule agonists of the peroxisome proliferator-activated receptor gamma (PPARg) signaling pathway (AID 743094; active = well fitted activation curve with a large enough effect in the signal ratio in the repeat runs, not every such curve was filed as active; inconclusive = weak or mixed curves, or effect the other way; inactive = no such curve, though single readings can be large or run the other way; the % refers to the signal ratio)
Procedure, shortened: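 Agonist activity was taken from a beta-lactamase reporter (FRET substrate, 1 h at room temperature) in HEK293H cells carrying a PPARg UAS-bla construct. Compounds in DMSO were incubated 17 h at 37C after a 5 h cell pre-incubation.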

[19] = molecular target: Aryl hydrocarbon receptor (Homo sapiens) (UniProt P35869); experiment: qHTS assay to identify small molecule that activate the aryl hydrocarbon receptor (AhR) signaling pathway (AID 743085); note: nearly all actives have a fitted effect of over 15% in size; note: potency is the fitted concentration of half-maximal effect;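 for activation: HG2L7.5c1 human HepG2 liver cells with stably integrated DRE-driven firefly reporter; series mostly up to about 70 µM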
Procedure, shortened: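 HepG2 cells stably carrying a 20-DRE firefly luciferase reporter (HG2L7.5c1) treated with compound for 24 hr at 37C. Luciferase read by ONE-Glo luminescence, with CellTiter-Fluor viability read first.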

[20] = molecular target: Nuclear receptor subfamily 1 group I member 2 (Homo sapiens) (UniProt O75469); experiment: Human pregnane X receptor (PXR) activation by small molecules, qHTS assay (AID 1346985); note: nearly all actives have a fitted effect of over 40% in size
Procedure, shortened: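 DPX-2 cells (HepG2 co-transfected with a PXR response element and a CYP3A4-promoter luciferase construct) were seeded at 2,000 per well, rested 5 hr at 37C, then exposed to DMSO-dissolved compounds for 24 hr. Activation was read as luciferase luminescence.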

Chain of Glucocorticoid receptor (Homo sapiens) (P04150 whole entry, looked up): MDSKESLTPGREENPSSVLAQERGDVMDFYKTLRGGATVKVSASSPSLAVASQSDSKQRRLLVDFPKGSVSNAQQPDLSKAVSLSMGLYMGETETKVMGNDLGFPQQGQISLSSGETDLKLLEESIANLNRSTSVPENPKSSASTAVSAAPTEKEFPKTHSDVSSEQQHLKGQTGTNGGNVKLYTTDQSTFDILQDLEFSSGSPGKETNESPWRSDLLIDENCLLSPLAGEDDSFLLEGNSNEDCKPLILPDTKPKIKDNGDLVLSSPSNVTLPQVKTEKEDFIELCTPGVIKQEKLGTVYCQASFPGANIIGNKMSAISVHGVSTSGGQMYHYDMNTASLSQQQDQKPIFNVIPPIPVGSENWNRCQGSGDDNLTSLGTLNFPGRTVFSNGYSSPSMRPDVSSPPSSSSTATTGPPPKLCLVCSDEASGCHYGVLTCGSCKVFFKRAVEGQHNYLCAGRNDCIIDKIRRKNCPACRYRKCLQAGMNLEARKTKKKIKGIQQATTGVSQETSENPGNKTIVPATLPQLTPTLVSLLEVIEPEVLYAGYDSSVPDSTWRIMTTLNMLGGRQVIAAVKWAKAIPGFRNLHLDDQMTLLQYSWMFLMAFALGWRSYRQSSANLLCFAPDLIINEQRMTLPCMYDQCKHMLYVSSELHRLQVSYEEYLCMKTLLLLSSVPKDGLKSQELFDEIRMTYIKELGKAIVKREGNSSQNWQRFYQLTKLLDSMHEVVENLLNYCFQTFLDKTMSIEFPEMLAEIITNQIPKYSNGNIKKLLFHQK
Chain of Estrogen receptor (Homo sapiens) (P03372 whole entry, looked up): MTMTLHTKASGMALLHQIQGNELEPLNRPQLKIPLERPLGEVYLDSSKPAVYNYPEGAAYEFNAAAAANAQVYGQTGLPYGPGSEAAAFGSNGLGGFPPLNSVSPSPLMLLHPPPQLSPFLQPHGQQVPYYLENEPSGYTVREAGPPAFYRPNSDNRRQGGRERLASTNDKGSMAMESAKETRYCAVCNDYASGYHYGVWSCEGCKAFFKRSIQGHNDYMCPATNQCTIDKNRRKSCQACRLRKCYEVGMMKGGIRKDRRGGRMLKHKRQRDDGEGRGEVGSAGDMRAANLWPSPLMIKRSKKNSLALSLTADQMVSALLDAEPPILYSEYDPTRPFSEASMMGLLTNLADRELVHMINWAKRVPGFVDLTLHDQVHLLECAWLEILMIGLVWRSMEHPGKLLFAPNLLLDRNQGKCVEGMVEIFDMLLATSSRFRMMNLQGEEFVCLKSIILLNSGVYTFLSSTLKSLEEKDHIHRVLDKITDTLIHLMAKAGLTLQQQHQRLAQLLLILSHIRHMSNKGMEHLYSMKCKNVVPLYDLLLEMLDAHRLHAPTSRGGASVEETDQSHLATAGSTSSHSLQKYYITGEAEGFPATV
Chain of Peroxisome proliferator-activated receptor gamma (Homo sapiens) (P37231 whole entry, looked up): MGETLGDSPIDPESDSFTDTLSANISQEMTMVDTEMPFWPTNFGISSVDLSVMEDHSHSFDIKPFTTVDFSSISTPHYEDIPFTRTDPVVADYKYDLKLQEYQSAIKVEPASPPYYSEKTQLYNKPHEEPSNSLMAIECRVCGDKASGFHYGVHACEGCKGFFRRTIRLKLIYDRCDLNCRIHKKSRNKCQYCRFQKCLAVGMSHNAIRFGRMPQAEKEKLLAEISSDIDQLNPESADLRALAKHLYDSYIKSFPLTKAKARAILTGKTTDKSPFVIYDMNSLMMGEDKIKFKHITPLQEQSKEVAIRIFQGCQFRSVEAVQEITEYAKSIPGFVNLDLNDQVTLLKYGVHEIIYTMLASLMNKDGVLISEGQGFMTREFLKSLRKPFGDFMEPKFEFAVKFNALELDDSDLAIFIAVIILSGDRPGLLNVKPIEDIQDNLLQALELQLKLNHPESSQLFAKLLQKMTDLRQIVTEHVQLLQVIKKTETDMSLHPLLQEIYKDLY
Chain of Aryl hydrocarbon receptor (Homo sapiens) (P35869 whole entry, looked up): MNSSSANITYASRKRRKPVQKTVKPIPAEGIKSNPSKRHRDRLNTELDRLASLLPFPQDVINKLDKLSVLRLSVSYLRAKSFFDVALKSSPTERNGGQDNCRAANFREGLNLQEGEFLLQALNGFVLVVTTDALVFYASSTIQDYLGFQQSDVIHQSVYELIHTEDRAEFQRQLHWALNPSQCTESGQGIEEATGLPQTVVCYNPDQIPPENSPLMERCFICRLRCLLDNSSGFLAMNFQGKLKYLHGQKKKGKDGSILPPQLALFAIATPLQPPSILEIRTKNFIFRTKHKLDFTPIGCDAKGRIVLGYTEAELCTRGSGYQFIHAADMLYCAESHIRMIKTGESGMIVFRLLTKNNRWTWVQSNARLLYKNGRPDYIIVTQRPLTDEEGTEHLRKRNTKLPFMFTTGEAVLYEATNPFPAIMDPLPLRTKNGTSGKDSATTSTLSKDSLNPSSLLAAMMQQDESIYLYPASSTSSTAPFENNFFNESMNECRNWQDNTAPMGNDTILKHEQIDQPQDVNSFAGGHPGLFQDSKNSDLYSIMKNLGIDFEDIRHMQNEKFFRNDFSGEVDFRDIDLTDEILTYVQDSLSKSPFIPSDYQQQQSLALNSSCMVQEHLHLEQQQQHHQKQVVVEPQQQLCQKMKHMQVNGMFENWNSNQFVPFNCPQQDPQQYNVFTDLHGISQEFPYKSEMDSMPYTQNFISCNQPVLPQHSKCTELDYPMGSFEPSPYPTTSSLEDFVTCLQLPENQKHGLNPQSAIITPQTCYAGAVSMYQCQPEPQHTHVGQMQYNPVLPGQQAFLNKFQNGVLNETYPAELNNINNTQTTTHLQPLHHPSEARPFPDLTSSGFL

SMILES | Potency [1] | Potency [2] | outcome [3] | Potency [4] | Potency [5] | outcome [6] | Potency [7] | Potency [8] | Potency [9] | Potency [10] | Potency [11] | Potency [12] | Potency [13] | Potency [14] | Potency [15] | Potency [16] | Potency [17] | Potency [18] | Potency [19] | Potency [20]
Cc1nnc2n1-c1ccc(Cl)cc1C(c1ccccc1Cl)=NC2 | inactive | inactive | inactive | inactive | inactive | inactive | inactive | inactive | inactive | inactive |  |  |  |  |  |  |  |  |  | 
CCNC1(c2cccs2)CCCCC1=O (configuration not stated) | inactive | inactive | inactive |  | inactive |  | inactive | inactive | inactive |  | inactive | inactive | inactive | inactive | inactive | inactive | inactive | inactive |  | 
CCCSc1cc(OC)c(CCN)cc1OC | 32.5 µM (active) | inactive | inactive | inactive | inactive | inactive | inactive | 183 nM (active) | 0.258 µM (active) |  | inactive | inactive | 258 nM (active) | inactive | inactive |  | inactive | inactive | 29 µM (active) | 
Oc1cc[c]([Hg][Cl])cc1 | 23.7 µM (active) | 9.44 µM (active) and 16.8 µM (active) |  | inactive |  | inactive |  | 422 nM (active) and 596 nM (active) | 0.473 µM (active) | inactive | inactive |  | 750 nM (active) and 841 nM (active) | 7.56 µM (active) and 19 µM (active) | 21.3 µM [inconclusive] (active) |  |  |  |  | 
CC(=O)[C@@]1(O)CC[C@H]2[C@@H]3CCC4=CC(=O)CC[C@]4(C)C3(F)[C@@H](O)C[C@@]21C (some centres not stated) | inactive | inactive |  |  | inactive | inactive | inactive | inactive | inactive |  | inactive |  |  |  | inactive | inactive |  | inactive | inactive | 
O=C(O)CCCO | inactive |  | inactive | inactive | inactive | inactive | inactive | inactive | inactive |  | inactive | inactive | inactive | inactive |  |  |  | inactive | inactive | 
C=C[C@H]1CN2CC[C@H]1C[C@H]2[C@H](OC(=O)OCC)c1ccnc2ccc(OC)cc12 | inactive | inactive | inactive |  | inactive | inactive | inactive |  | inactive | inactive | inactive | inactive |  | inactive |  |  |  | inactive |  | 
O=C1C[C@@H]2OCC=C3CN4CC[C@]56c7ccccc7N1[C@H]5[C@H]2[C@H]3C[C@H]46 (tested in a mixture with another compound) | inactive |  | inactive | inactive | inactive | inactive | inactive | inactive | inactive |  | inactive |  | inactive | inactive |  |  |  |  |  | 
O=C(NC(=O)c1c(F)cccc1F)Nc1ccc(Cl)c(Oc2ncc(C(F)(F)F)cc2Cl)c1 |  |  | inactive | inactive | inactive |  |  |  |  | inactive | inactive |  |  | inactive | inactive | inactive | inactive | inactive | inactive | inactive
CCc1cc(OC)c(C[C@@H](C)N)cc1OC | inactive | inactive |  | inactive | inactive |  |  | 56700 nM (active) | 71.4 µM (active) |  | inactive | inactive | 63600 nM (active) | inactive |  |  |  |  | inactive | 
Cc1cc(C)cc(C(=O)OC2C[C@H]3CC[C@@H](C2)N3C)c1 (some centres not stated) |  | inactive | inactive |  | inactive | inactive | inactive | 2980 nM (active) | 5.31 µM (active) |  | inactive |  | 1880 nM (active) | inactive | inactive | inactive | inactive |  |  | 
CN[C@]1(c2ccccc2Cl)CCCCC1=O | inactive | inactive |  | inactive | inactive | inactive | inactive | inactive | inactive |  | inactive | inactive | inactive | inactive | inactive | inactive | inactive | inactive | inactive | 
CCC/C=C/C=C/C(=O)O[C@H]1/C(=C/C(=O)OC)C[C@H]2C[C@H]([C@@H](C)O)OC(=O)C[C@H](O)C[C@@H]3C[C@H](OC(C)=O)C(C)(C)[C@](O)(C[C@@H]4C/C(=C/C(=O)OC)C[C@H](/C=C/C(C)(C)[C@]1(O)O2)O4)O3 |  | inactive | inactive |  | inactive | inactive | inactive | 3.8 nM (active) | 0.0042 µM (active) |  | inactive | inactive | 3.8 nM (active) |  |  |  | inactive | inactive | inactive | 
CNC(C)Cc1ccccc1 (configuration not stated) | inactive | inactive | inactive | inactive | inactive |  | inactive | inactive | inactive |  | inactive |  |  |  |  |  |  |  |  | 
